Assay results from PubChem BioAssay AID2685 (National Center for Advancing Translational Sciences (NCATS), 2010).
Among all 320,000 compounds or so, about 2,100 (0.66%) were called active. Not shown: some 53% with an inconclusive outcome. Calls come from the whole dose curve; as a rule, active = well fitted inhibition curve with a large enough effect in the signal ratio, with a control signal flat (not every such curve was filed as active); inconclusive = small, poorly fitted or top-dose-only effect, or effect the other way, or a change in a side signal; inactive = flat fitted curve, though single readings scatter; the % refers to the signal ratio. Shown is part of a subset that was picked to be rich in actives.

Experiment: qHTS Assay for Lipid Storage Modulators in Drosophila S3 Cells;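 for cell number change: cells counted by Cell Tracker Red CMTPX staining in the red channel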; for lipid storage change, negative = inhibition: % is set by controls: 0 for no effect and ±100 for the full control effect
Details: BODIPY lipid droplet fluorescence, 18-24 h, cells fed with added oleic acid; cell number change: measured here: cell count max response; series mostly up to 46.1 µM; lipid storage change, negative = inhibition: at the top concentration
Text: NIH Molecular Libraries Probe Production Centers Network [MLPCN] NIH Chemical Genomics Center [NCGC] MLPCN Grant: 1 R03 MH085686-01 Assay Submitter (PI): Beller, Mathias; Max-Planck-Institut fur Biophysikalische Chemie NCGC Assay Overview: Storing lipids as a reservoir for energy or the anabolism of elementary metabolites is a common feature of probably all cells and is conserved from bacteria to humans. The universal cellular lipid storage organelle is the so-called lipid storage droplet (LD). Although ubiquitous, LDs share a simple structure composed of a hydrophobic core that harbors the storage lipids, which is shielded by a droplet-specific phospholipid monolayer to which proteins are attached. The current model of LD biogenesis involves an incorporation of the lipid core into the membrane leaflets of the endoplasmic reticulum (ER) followed by a subsequent budding-like maturation of a LD, which ultimately pinches off. Once released, LD volume can increase by localized lipogenesis or fusion of existing droplet. Storage lipids are re-mobilized enzymatically by lipase activity. Lipase regulation in the adipocyte is heavily studied and involves multiple components including catecholamine signaling, the LD-associated proteins Perilipin and comparative gene identification (CGI-58) and at least two lipases named hormone sensitive lipase (HSL) and adipocyte triglyceride lipase (ATGL). LD regulation outside of the adipocyte is poorly understood and only few components are known. However, there is an urgent need to learn more about ectopic fat depots as mislocalized storage of lipids, for example in the liver or muscle, is an eminent health problem associated with insulin resistance or the metabolic syndrome. We developed a laser-scanning cytometer assay to enable 1,536-well screening and combined the results of the small molecules screen with an RNAi database based on lipid storage.
Triacsin C (Sigma-Aldrich T-4540), an inhibitor of long-chain fatty acyl CoA synthetase that blocks synthesis of triglycerides, was used as a positive control for lipid under-storage. A total of 23 nL of compound solution of different concentrations were transferred to the assay plates using a Kalypsys pin tool equipped with a 1,536-pin array containing 10-nL slotted pins (FP1S10, 0.457-mm diameter, 50.8 mm long; V&P Scientific). One microliter of oleic acid (400 uM) was added, and the plate was lidded with stainless steel rubber gasket lined lids containing pinholes. […] Fluorescence was detected by excitation of the fluorophores with a 488-nm laser on an Acumen Explorer (TTP Lab Tech). The total intensity in channel 2 (500-530 nm) reflected lipid droplet accumulation. Cells were detected using channel 3 (575-640 nm) with 5-um width and 100-um depth filters. The ratio of the number of objects in PMT channel 2 over the number of objects in PMT channel 3 was also calculated. Percent activity was computed relative to an internal control (100% inhibited lipid droplet deposition due to the presence of 20 uM Triacsin C), which was added to 32 wells/plate.
Potency is the fitted concentration of half-maximal effect.

Row | SMILES | lipid storage change, negative = inhibition | cell number change [%] | outcome | Potency
1 | COc1ccc(NC(=O)c2oc3ccccc3c2CSC)cn1 |  | 1.61 |  | 23.1 µM (active)
2 | CN1CCN(c2oc(-c3ccco3)nc2S(=O)(=O)c2ccccc2)CC1 | 15.9% (inactive) | 0.475 |  | 
3 | Cc1ccc(N=Cc2ccc(O)cc2O)cc1F | 28.9% (inactive) |  |  | 
4 | C=CCNC(=O)c1ccc(Sc2ccc(C)cc2)c([N+](=O)[O-])c1 | -20% (inactive) | -8.5 |  | 
5 | Cc1ccc(NC(=S)N(CCN2CCOCC2)Cc2ccccc2F)cc1 |  | -12.7 | inactive | 
6 | N#C/C(=C\c1cccs1)C(=O)NCc1ccccc1 | -2.68% (inactive) | -1.86 |  | 
7 | CCNc1oc(/C=C/c2ccc(OCC)cc2)nc1C#N | -17.7% (inactive) | -11.4 |  | 
8 | O=C(CC1C(=O)NCCN1Cc1cccc(C(F)(F)F)c1)NC1CCCCCC1 (centres undefined) |  | 13.5 |  | 5.17 µM (active)
9 | COC(=O)c1cn(NC(=O)c2ccncc2)c(=O)c2ccccc12 | 12.8% (inactive) | -18.7 |  | 
10 | Cc1ccc(S(=O)(=O)CCSc2ccc(C(F)(F)F)cn2)cc1 |  | 21.4 | inactive | 
11 | Cc1ccc(C)n1NC(=O)c1cccc(Cl)c1 |  |  |  | 20.6 µM (active)
12 | COc1ccc(CNC(=O)C2(c3ccc(Cl)cc3)CC2)cc1 | 19.7% (inactive) | 15.2 |  | 
13 | Cc1ccsc1C=Nc1ccc(O)cc1 | -2.45% (inactive) | -20.6 |  | 
14 | S=c1nc(C2CC2)n(-c2ccccc2)[nH]1 |  | 6.79 | inactive | 
15 | N#C/C(=C/c1ccccc1)C(=O)NCc1ccccc1 |  | 18.6 |  | 2.59 µM (active)
16 | Cc1ccc(-n2c(C)cc(/C=N/NC(=O)c3ccncc3)c2C)cc1C |  |  | inactive | 
17 | Cc1ccccc1CCN(C(=O)CN1C(=O)c2ccccc2S1(=O)=O)C(C(=O)NCC1CCCO1)c1ccncc1 (centres undefined) | 2.68% (inactive) | -7.43 |  | 
18 | Cc1cc(C)n2nc(C(=O)NNC(=O)c3ccccc3)nc2n1 | 9.61% (inactive) | 14 |  | 
19 | Cc1ccc(NC(=O)Cc2nn(C)c(=O)c3ccccc23)cc1F |  |  | inactive | 
20 | O=C(CNS(=O)(=O)c1ccc(Br)s1)NC1CCCc2ccccc21 (centres undefined) | 19% (inactive) | -8.37 |  | 
21 | Nn1cc(-c2ccccc2)nc1SCC(=O)NCC(F)(F)F | 14.4% (inactive) |  |  | 
22 | Cc1cccc(C)c1NC(=S)N1CCC(N(C)CC2CCCO2)CC1 (centres undefined) |  | -14.4 |  | 20.6 µM (active)
23 | CN1CCC(N(C)CC(O)c2ccccc2)CC1 (centres undefined) | -18.8% (inactive) | -4.15 |  | 
24 | COCCCNC(=O)CN(c1cc(OC)ccc1OC)S(=O)(=O)c1ccccc1 |  | 13.9 | inactive | 
25 | Cc1ccc(C)c(OCC(=O)Nc2ccncc2)c1 | 2.81% (inactive) | 4.4 |  | 

Row | SMILES | lipid storage change, negative = inhibition | cell number change [%] | outcome | Potency
26 | Cc1ccccc1S(=O)Cc1ccc(C(=O)NCCCN2CCCCC2)o1 (centres undefined) |  | -18.3 |  | 4.11 µM (active)
27 | Cc1cc(C(=O)COC(=O)/C=C/c2cccc(F)c2)c(C)n1C | 7.92% (inactive) | 5.66 |  | 
28 | NC(=O)c1c(NC(=O)c2ccccc2)sc2c1CCC2 |  | -24.3 | inactive | 
29 | CC(C)c1nc2ccccc2n1CCC(=O)O |  | -4.05 |  | 16.4 µM (active)
30 | CCOC(=O)N1CCN(CC(=O)N2c3ccccc3Sc3ccccc32)CC1 |  | -12.6 | inactive | 
31 | NC(=O)CC(NC(=O)Cc1ccc(Br)cc1)c1ccc(NCCc2ccc(Cl)cc2)c([N+](=O)[O-])c1 (centres undefined) | 0.303% (inactive) | -9.69 |  | 
32 | CC(C)Sc1nnc(NC(=O)c2ccc3c(c2)OCO3)s1 | -3.82% (inactive) |  |  | 
33 | COc1cccc(-c2ccc3c(c2)S(=O)(=O)c2cccc(C(=O)O)c2C3=O)c1OC |  |  |  | 0.651 µM (active)
34 | CCOc1cc(C2C(C(=O)c3ccc(C)o3)=C(O)C(=O)N2CCc2ccccc2)ccc1O (centres undefined) | 16.1% (inactive) |  |  | 
35 | COc1ccc(C(=O)OCc2ccc(C)cc2)cc1S(=O)(=O)N1CCOCC1 | 15.6% (inactive) | 0.435 |  | 
36 | O=C(Nc1cccc(C(F)(F)F)c1)c1cccnc1N1CCN(CCO)CC1 |  |  | inactive | 
37 | CC(C)c1cc(C(=O)O)c2cnn(C(C)C)c2n1 | -12.7% (inactive) | -20.5 |  | 
38 | CCN1C(=O)/C(=c2\sc3nc(=O)c(Cc4ccccc4)nn3c2=O)c2ccccc21 | 3.23% (inactive) | 6.19 |  | 
39 | CCNCc1cc(Br)c(OCC(=O)Nc2ccccc2)c(OC)c1 |  | 1.4 | inactive | 
40 | C=CCOc1ccc(-c2nc3c(c(=O)[nH]c(=O)n3Cc3ccccc3)n2CCCOC)cc1 | -1% (inactive) | 4.84 |  | 
41 | O=C(CSc1nc(-c2ccc(F)cc2)cs1)NCCN1C(=O)CSC1=O | -7.68% (inactive) |  |  | 
42 | CC1CCCCN1C(=O)Cn1c(=O)n(CCC(=O)NCc2ccco2)c(=O)c2sccc21 (centres undefined) | 10.7% (inactive) | -5.81 |  | 
43 | O=C(NCCc1cnn(-c2ccccc2)c1)c1cc(COc2c(F)cccc2F)on1 | 15.2% (inactive) | 0.269 |  | 
44 | NC(Cc1ccccc1)C(O)(c1ccccc1)c1ccccc1 (centres undefined) | 5.79% (inactive) | -20.2 |  | 
45 | Cc1cc2c(cc1S(=O)(=O)N1CCN(c3ccccc3)CC1)OCCN2C | 25.3% (inactive) | -3.46 |  | 
46 | CCCCN(C(=O)c1ccc(NC2CC2)c([N+](=O)[O-])c1)c1c(N)n(CCCC)c(=O)[nH]c1=O |  |  | inactive | 
47 | Cc1ccc(-c2c(C(=O)N/N=C/c3ccc(C)o3)nnn2-c2nonc2N)cc1 |  | -11.5 |  | 2.06 µM (active)
48 | Cn1c(SCC(N)=O)nnc1-c1ccc(C(C)(C)C)cc1 | -7.75% (inactive) | -9.51 |  | 
49 | Cc1ccc(S(=O)(=O)N2CCN(C3CCN(Cc4ccccc4)CC3)CC2)cc1 | 6.16% (inactive) | -12.2 |  | 
50 | CCc1cccc(NC(=S)N(CCN(C)C)C(C)c2ccncc2)c1 (centres undefined) | 15% (inactive) | -2.18 |  | 
